# Experimental data published in PubChem BioAssay AID651789 (National Center for Advancing Translational Sciences (NCATS), 2012).
# Results filed as inconclusive are left out. Entries that show only a call come without a potency. The source made the active and inactive calls. The call rests on the fitted dose curve; in most records, active means well fitted inhibition curve with a large enough effect; inconclusive means small, poorly fitted or top-dose-only effect; inactive means no such curve, though single readings can be large or run the other way.
# Test: Acumen qHTS Assay for Inhibitors of the mTORC1 Signaling Pathway in WT MEF Cells: Hit Validation; further: nearly all actives have a fitted effect of over 60% in size
# Conditions: Acumen imaging; series mostly up to 37.3 µM
# Procedure, shortened: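 Read-out is immunofluorescent phospho-rpS6 (Ser235/236) normalised to PI-stained cell number, reported as % active cells using a 7.5 nM rapamycin threshold. Cells: WT or Tsc2-/-, p53-/- MEFs, compound-exposed 24 h at 37C; PI count also tracks viability.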
# Potency means the concentration at half of the fitted maximal effect.
row,Structure (SMILES),Potency
1,Cc1cccc(CS(=O)(=O)c2ncc(Cl)c(C(=O)Nc3nnc(C(C)C)s3)n2)c1,14.7 µM (active)
2,Cc1nn(C(C)C(=O)NC2CCCCC2)c(=O)c2c1sc1ccccc12 (stereo not given),inactive
3,CCn1c(CC2C(=O)N(C)c3ccc(Br)cc32)nc2ccccc2c1=O (stereo not given),inactive
4,COc1ccc(/C=C/C(=O)Nc2ccc3nc(N4CCC(C)CC4)cc(C)c3c2)cc1OC,inactive
5,O=S(=O)(NCC(c1ccco1)N1CCN(c2ccc(F)cc2)CC1)c1ccccc1 (stereo not given),inactive
6,CN1CCN(C2(CNC(=O)COc3ccc(C(C)(C)C)cc3)CCCCC2)CC1,inactive
7,CC(C)CCNC(=O)Nc1ccc2c(c1)N(C)C(=O)c1ccccc1S2,inactive
8,Cc1ccc2sc(N(CCCN(C)C)C(=O)c3ccco3)nc2c1C,inactive
9,COc1ccc(N2CC(c3nc(-c4cc(OC)c(OC)c(OC)c4)no3)CC2=O)cc1Cl (stereo not given),inactive
10,COC(=O)c1c(C)oc2ccc(N(C(=O)c3ccncc3)S(=O)(=O)c3ccc(OC)cc3)cc12,4.14 µM (active)
11,O=C(CCCn1c(=O)c2ccccc2n(Cc2cccc(Cl)c2)c1=O)NCCc1ccc(Cl)cc1,inactive
12,COc1ccc(OC)c(NC(=O)c2nnn(CC(=O)Nc3ccc(C(C)C)cc3)c2N)c1,inactive
13,Cc1ccc(CNS(=O)(=O)c2cc(C(=O)Nc3cccc(C(F)(F)F)c3)ccc2F)cc1,inactive
14,O=C(Nc1ccc2oc(-c3ccc4ccccc4c3)nc2c1)c1cc(Br)ccc1Cl,13.1 µM (active)
15,Cc1nn(CC(=O)N2CCN(c3ccccc3F)CC2)c(=O)c2cccn12,inactive
